Source: PubChem BioAssay (Broad Institute)
aSyn 5UTR act – Activators via SNCA 5'UTR binding, MLPCN | alpha-synuclein 5'UTR reporter, activators screen | activity score, % (tested at 7.5 µM), hits read low | 7.1% of 300,000 active | AID 1814; in the data active = activity score below about -60%
* marks the source's active call; other numbers are inactive results. Only a sample is shown.

SMILES	aSyn 5UTR act
CCCCOc1ccc(-c2ncc([N+](=O)[O-])cn2)cc1	-132.5*
CC1CCCCN1C(=S)NCCc1ccccc1 (stereo not drawn)	-93.0*
Cc1cc(CNC(=O)Nc2ccc3c(c2)OCO3)nn1C	-79.5*
Cc1cccc(C(=O)Nc2nc(C)c(C(=O)Nc3ccc4c(c3)CCC4)s2)c1	-120.9*
O=C(c1noc2c1CCc1ccccc1-2)N1CCOCC1	-71.9*
O=C(NCCc1cccs1)C1CC(c2ccccc2[N+](=O)[O-])=NO1 (stereo not drawn)	-92.9*
Nc1nc(CSc2ncccn2)nc(Nc2ccccc2)n1	-147.8*
COc1ccc(C(=O)CC(=O)c2ccc(OC)cc2)cc1	-70.8*
CCC(C)(C)c1nnc(NC(=O)c2cccc([N+](=O)[O-])c2)s1	-146.7*
O=C(COC(=O)c1cccc([N+](=O)[O-])c1)c1ccc(OCc2ccccc2)cc1	-75.0*
Cc1ccc(-n2ncc3c(N4CCN(c5ccccc5)CC4)ncnc32)c(C)c1	-62.4*
N/C(=N\N=C\c1cccc(O)c1)c1nonc1N	-105.6*
CN1N=C2c3ccccc3CCC2C1c1ccc(Cl)cc1 (stereo not drawn)	-101.2*
Cc1cc(O)c(C)c(O)c1/C=N/NC(=O)c1cccnc1	68.5
COc1ccc(NC(=O)c2ccc(-c3ccccc3Cl)o2)cc1	-156.2*
O=[N+]([O-])c1cc(-c2n[nH]c(-c3ccccc3)n2)cc([N+](=O)[O-])c1	-75.8*
CSC(C(=O)c1cc2ccccc2o1)c1ccccc1 (stereo not drawn)	-88.2*
COCCCN(C(C)=O)c1nc(-c2ccc(OC)cc2)cs1	-104.9*
O=[N+]([O-])c1ccc(-c2cn(-c3ccccc3)c(=S)[nH]2)cc1	-100.6*
CC1CCCC(NC(=O)c2ccc3c(c2)OCO3)C1C (stereo not drawn)	-65.2*
[2H]C(CCOS(N)(=O)=O)c1ccc(C(C)(C)C)cc1 (stereo not drawn)	80.0
C=CCn1c(COc2ccc(OC)cc2)nc2ccccc21	-74.6*
Cc1ccc(OCCn2c(=O)sc3ccccc32)cc1	-115.3*
CCOc1ccc2nc(NC(=S)N(C)C)sc2c1	-81.7*
O=C(O)c1ccc(-c2nnc(-c3ccccc3)o2)cc1	-78.1*
SMILES	aSyn 5UTR act
O=C(NCc1ccccn1)Nc1ccc(Cl)cc1Cl	-97.0*
O=C1Nc2ccc3sc4ccccc4c3c2C1=O	-68.8*
Cc1csc(NC(=O)Cc2c[nH]c3ccccc23)n1	-94.6*
Cc1ccc(-c2nc3ccccn3c2NCc2ccc3c(c2)OCO3)cc1	-163.2*
CC(C)c1ccc(C2C3=C(COC3=O)Nc3cc4c(cc32)OCO4)cc1 (stereo not drawn)	122.9
CCC(=O)Nc1ccc(NC(=O)c2ccco2)c(OC)c1	-142.3*
O=C(NCc1ccccc1Cl)c1ccc2ccccc2n1	-120.8*
C#CCOCCOCCOCCNc1nc(N2CCN(C(=O)CCCCCCCCCCNC(=O)[C@H](CCCCN)n3cc(CCCC(=O)O)nn3)CC2)nc(N2CCN(C(=O)CCCCCCCCCCNC(=O)[C@H](CCCN=C(N)N)n3cc(C[C@@H](C)CC)nn3)CC2)n1	-132.2*
COc1ccc(C(=O)NCCn2ccc3ccccc32)c(OC)c1	-89.8*
O=C(COc1ccccc1C(=O)c1cnn(-c2ccccc2)c1)Nc1ccc2ccccc2c1	-136.2*
O=C(Nc1ccc(-c2nc3ncccc3o2)cc1)c1ccc([N+](=O)[O-])o1	100.3
COc1ccc(C)c2sc(=NC(=O)c3cccc(N4C(=O)CCC4=O)c3)n(C)c12	-92.9*
O=C(Nc1ccc(N2CCCC2)c(Cl)c1)c1cccnc1	-111.9*
Cc1ccc(-c2cc3c(nn2)-c2ccccc2C3=O)cc1	86.5
Cc1ccc(/C=N/NC(=O)Nc2ccccc2)o1	-79.6*
c1csc(-c2nc(N3CCCCC3)no2)c1	-137.4*
O=c1[nH]c(SCc2ccc(Cl)cc2)nc2[nH]ncc12	-69.6*
CCCNC(=O)Nc1nc2ccccc2s1	-117.8*
COc1ccc(C2C(C(=O)Nc3cccc(C)n3)CCC(=O)N2c2ccc(OC)cc2)cc1 (stereo not drawn)	73.1
COc1ccc(-n2c(C)cc(C(=O)CSc3ccc(NC(C)=O)cc3)c2C)cc1	-89.1*
C=CCNC(=O)c1nc2ccccc2s1	-161.2*
N/C(=N\c1nc2c(c(=O)[nH]1)CCC2)Nc1cccc2ccccc12	-70.9*
Cc1ccc(C(=O)NNC(=O)CCCN2C(=O)/C(=C/c3ccccc3Cl)SC2=S)cc1	68.5
CC(C)(C)SCCNC(=O)CSc1ccccc1	-72.5*
Cn1c(NC(=O)c2ccc(F)cc2)nc2ccccc21	-102.6*
SMILES	aSyn 5UTR act
COc1cc(/C=N/N=C(\N)c2nonc2N)ccc1O	-78.1*
Cc1ccc(C(=O)NC2CCCCCC2)cc1S(=O)(=O)N1CCOCC1	-70.3*
Cc1ccc(NC(=O)c2cccnc2)cc1C	-104.4*
CC(C)(C)c1csc(N/N=C/c2cccnc2)n1	-173.1*
CN1CCN(/N=C/c2ccc(-c3ccc([N+](=O)[O-])cc3Cl)o2)CC1	-103.6*
COc1ccc(/C(C)=N/NC(=O)OC(C)(C)C)cc1[N+](=O)[O-]	-67.7*
Cc1ccc(C(=O)c2cc3ccccc3o2)cc1C	-67.8*
CCOC(=O)C(=Cc1ccc(OCc2ccc([N+](=O)[O-])cc2)c(OC)c1)C(=O)OCC	-267.0*
O=C(NC1CCCCC1)C(=S)NC1CCCCC1	-106.3*
Cc1ccc(-c2csc(CC(N)=O)n2)cc1	-76.0*
CCc1nc2oc3ccccc3c(=O)c2c(=O)n1-c1ccc(C)cc1	-138.5*
O=C(Cc1c[nH]c2ccccc12)Nc1nc2ccccc2[nH]1	-101.3*
COc1ccc(C(=O)Nn2cnc3ccccc3c2=O)c(OC)c1	-88.0*
CCS(=O)(=O)c1ccc(O)c(NC(=O)/C=C/c2ccccc2)c1	-110.0*
CC(C)(C)c1nnc(NC(=O)c2ccc3c(c2)OCO3)s1	-191.1*
CCCCCCOC(=O)c1ccc(N)cc1	-114.0*
CCCCNC(=S)N/N=C/c1cccc(OCC)c1O	-73.3*
O=C(NCCC1CCCCN1S(=O)(=O)c1cccs1)C(=O)Nc1ccc(F)cc1 (stereo not drawn)	-86.7*
[O-]/C(=C(\C(=S)Nc1ccc(SC(F)F)cc1)[n+]1cccc(CO)c1)c1ccc(Cl)s1	-70.6*
CSc1cccc(NC(=O)c2ccccn2)c1	-103.3*
CC(C)OC(=O)CC12CN(C)CC(CC(=O)OC(C)C)(CN(C)C1)C2=O	-98.3*
Cc1c(NC(=O)c2ccc([N+](=O)[O-])o2)cccc1-c1nc2ncccc2o1	-228.1*
CCCc1nnc(NC(=O)c2cccc(OC)c2)s1	-91.4*
O=C(Nc1ccc(N2CCCC2)c(Cl)c1)c1ccc2c(c1)OCCO2	-77.6*
O=C(/C=C/c1ccc(OCc2ccccc2)c(OCc2ccccc2)c1)c1cccnc1	-61.6*
SMILES	aSyn 5UTR act
C/C(=N/N=C(/C)c1cccs1)c1cccs1	-119.4*
N#Cc1cnn2c1nc(N1CCCCC1)c1ccccc12	64.3
CCc1ccc(NC(=O)C(=O)c2cn(CC(=O)N3CCCCC3)c3ccccc23)cc1	-70.3*
COc1ccc2c(C)c(C)c(=O)oc2c1OC	-84.5*
Cc1nc(/N=C\N(C)C)sc1C(=O)Nc1ccccc1	-78.9*
N#Cc1c(/N=C/c2cc(Br)cs2)sc2c1CCC2	-189.5*
O=C(Cc1nc2ccccc2[nH]1)c1ccc(Br)cc1	-190.3*
Cc1nc(Nc2ccc3c(c2)OCCO3)c2c(C)c(C)sc2n1	-71.7*
COC(=O)CC(=O)CSc1nc2c(cc1C#N)CCCCC2	-61.7*
COc1cccc(-c2cc(=O)c3cc(NC(=O)c4ccccc4)ccc3[nH]2)c1	81.8
O=C(c1ccco1)N1CCN(Cc2c(F)cccc2Cl)CC1	-74.8*
Fc1cc2[nH]c(=S)[nH]c2cc1Cl	41.8
CC(=O)N(/N=C1\Sc2ccccc2C1=O)c1cccc(C)c1	-127.2*
